The values below come from publication PMC7819943, “Rice protein-binding microarrays: a tool to detect cis-acting elements near promoter regions in rice”.

In all, about 39,000 sequences were measured (“fluorescence intensity (a.u.)”: median about 4,300, highest 2% from about 39,000 on). The sample holds the highest values, similar sequences and a random draw of the others, so the mix is not that of the screen.

In this test the target is T1, OsSMF1 (Oryza sativa, UniProt Q6ZLB0 1-436).
T1 sequence: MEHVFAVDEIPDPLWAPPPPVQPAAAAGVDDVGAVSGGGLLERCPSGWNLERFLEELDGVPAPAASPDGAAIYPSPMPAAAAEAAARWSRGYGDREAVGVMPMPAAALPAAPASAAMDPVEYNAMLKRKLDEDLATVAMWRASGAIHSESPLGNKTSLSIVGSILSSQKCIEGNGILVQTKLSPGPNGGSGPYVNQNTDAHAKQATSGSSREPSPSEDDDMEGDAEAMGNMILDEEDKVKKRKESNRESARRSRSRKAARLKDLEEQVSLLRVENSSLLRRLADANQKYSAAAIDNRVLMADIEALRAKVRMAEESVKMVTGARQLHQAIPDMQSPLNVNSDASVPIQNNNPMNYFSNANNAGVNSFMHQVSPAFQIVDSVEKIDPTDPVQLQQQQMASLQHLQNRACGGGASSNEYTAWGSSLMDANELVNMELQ
The experiment in a line: protein-binding microarray (RPBM); PBS, 2% BSA, 51.3 ng/ul salmon testes DNA, 50 uM zinc acetate, 200 nM TF, 25 C, 1 h; high values mean tight binding. To be noted: protein: recombinant; tags: N-terminal polyhistidine and DsRed monomer fusion (pET32a); chain copies: 2; label: CyDye5-dUTP incorporated in the synthesized complementary strand; 3' TTTTT single-stranded linker to array surface; dsDNA, one strand shown. The essentials: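 Transcription factors were made in E. coli BL21-CodonPlus as N-terminal fusions to a polyhistidine tag and DsRed, then purified on Ni–NTA. After primer extension with Cy5-dUTP and blocking with 2% BSA, a custom Agilent array was exposed for 1 h at 25 °C to 200 nM protein in PBS, 2% BSA, salmon testes DNA and 50 µM zinc acetate. Washed arrays were scanned on an Axon 4000B, and the binding signal is per-feature fluorescence intensity in arbitrary units.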
Consider “ATGTTGACTGGACTAGCACGTGTACGCCACGTAGACCAAACGGAGTCACCTAGTGCAG”, for which the binding signal is 4790 fluorescence intensity (a.u.). For “AGCTCGTGACGTTAATCTCCGTATAACCAAGCCATGTTGTCGGAGTCACCTAGTGCAG”, the binding signal was 6620 fluorescence intensity (a.u.). As for “ATTCAGTGCAGCAGCTGCAGGCCAAGCAGGCAGCACAGCACGGAGTCACCTAGTGCAG”, the figure is 3610 fluorescence intensity (a.u.); as for “AAGCTTACAACATGTTCTATAATTTATTTAATTCTACAAACGGAGTCACCTAGTGCAG”, 45700 fluorescence intensity (a.u.); as for “TGAAAATTTGTACACGTAAGTAATAGATGGTACCAATAGACGGAGTCACCTAGTGCAG”, 5890 fluorescence intensity (a.u.). Take “GCTAGCTATTGTTGATTTGTCGTGTTGTAATATATACACTCGGAGTCACCTAGTGCAG”: the binding signal is 4680 fluorescence intensity (a.u.). As to “AGAAAGCAACATGCTGTCCCGGTGGCACATCCGATTAGTACGGAGTCACCTAGTGCAG”, the binding signal was 3680 fluorescence intensity (a.u.).

For “AAATAGAAAGCCCAAACGGATATTTCTTCCTGAGAGCCACCGGAGTCACCTAGTGCAG”, the binding signal was 35600 fluorescence intensity (a.u.). Regarding “CCAGGTCCCAGCCAGGGGTTTATTAGCTGATTCAAGACGTCGGAGTCACCTAGTGCAG”, the binding signal is 14900 fluorescence intensity (a.u.).

For the sequence “ACCTCCCCGACGGCGTCCGCGTGCCGCGCTCCACGCGCACCGGAGTCACCTAGTGCAG”, the binding signal was 3460 fluorescence intensity (a.u.). Turning to “ACATATAATTGCCACGTCAGCGCCACATCAATGCCACGTGCGGAGTCACCTAGTGCAG”, the binding signal was 26100 fluorescence intensity (a.u.).

On to “CCTACACATATATATATATATATGCATGGCAACTTGGCAACGGAGTCACCTAGTGCAG”, for which the binding signal is 3340 fluorescence intensity (a.u.). For the sequence “AACTGGAACCCTTAGCCACTGTGAGGTGTACATCTGACAACGGAGTCACCTAGTGCAG”, the binding signal is 4990 fluorescence intensity (a.u.).

Regarding “ACACTGTTCACCATGATCCACGTATATATGTGACGAAAATCGGAGTCACCTAGTGCAG”, the binding signal was 4560 fluorescence intensity (a.u.).

On to “TATGAAATATCCCATCCTATCATAGATTATTATATTACGACGGAGTCACCTAGTGCAG”, for which the binding signal was 26400 fluorescence intensity (a.u.). The same measure for “TCCGTTGAGATCAGCACTTTCTAGCAGCTGTACAAGAGACCGGAGTCACCTAGTGCAG”: 3740 fluorescence intensity (a.u.); for “TCTACTGCAATTAGTTGATTCAGCTAGTAGCAAACATAATCGGAGTCACCTAGTGCAG”: 54800 fluorescence intensity (a.u.); for “CAATCCCCTAGCCTCGCCACCCGCCACGTGTCGTCCCGCGCGGAGTCACCTAGTGCAG”: 13500 fluorescence intensity (a.u.).

Turning to “CTGAACCATCCGACTCACCACCGGTATTTCTCGGCCATCTCGGAGTCACCTAGTGCAG”, the binding signal is 3950 fluorescence intensity (a.u.). For “GCCGCCGCCGCCGCCGCCGCTGACGAGGAGCAGAAGGTGGCGGAGTCACCTAGTGCAG”, the binding signal is 4310 fluorescence intensity (a.u.). Regarding “GTGGAATATTTCTGATCATGGTTTGGGAATAAACGTTCTGCGGAGTCACCTAGTGCAG”, the binding signal was 3310 fluorescence intensity (a.u.). For the sequence “CGAAGTCGTGCTGCGCTCCGACTCAGCTGCATCGTCACTCCGGAGTCACCTAGTGCAG”, the binding signal is 5960 fluorescence intensity (a.u.). Consider “CGAGTGCCACGCGTGCGCCCACCGCCACGTCACCGATCCCCGGAGTCACCTAGTGCAG”, for which the binding signal was 53800 fluorescence intensity (a.u.). On to “TCGATCTGCACATGTGCACGCGCATGTGTCGTCGGCTTAGCGGAGTCACCTAGTGCAG”, for which the binding signal is 3230 fluorescence intensity (a.u.). With “CTCCTCTCCCGCGCGCCACGCCCTCCCTCCCCTTCCCCTTCGGAGTCACCTAGTGCAG”, the binding signal is 4060 fluorescence intensity (a.u.). Turning to “TGGCATTGACGTGGCGCTTACGTGGCATTATATCTTGAAACGGAGTCACCTAGTGCAG”, the binding signal was 33400 fluorescence intensity (a.u.). Regarding “ATGAAATGGACCTCAAGATCGAGTCATGACAAGACAACGGCGGAGTCACCTAGTGCAG”, the binding signal was 4150 fluorescence intensity (a.u.). For “ACCCCTGCGAATATATAATTTCCCCGCGAGGCCGCGAGCCCGGAGTCACCTAGTGCAG”, the binding signal was 47700 fluorescence intensity (a.u.). In the case of “GTGGCCACTTGCATCAGCCGGCCATGAGTGGAGGGGTAAGCGGAGTCACCTAGTGCAG”, the binding signal is 49700 fluorescence intensity (a.u.).

For the sequence “TGTGCTCAGCCTTAATTAATTAATCGAGCGAGTCATAAGCCGGAGTCACCTAGTGCAG”, the binding signal is 3460 fluorescence intensity (a.u.). On to “TTTTGCACACATGTATCATGCTGACGTCAGCATGACGTGGCGGAGTCACCTAGTGCAG”, for which the binding signal was 61200 fluorescence intensity (a.u.). Turning to “TCACCGGTCTCATCCCCGTCATATGCATCCTTATCTCCAACGGAGTCACCTAGTGCAG”, the binding signal is 4020 fluorescence intensity (a.u.). With “CTCGGCTGTTGCGCCTTCGTTTTGCACCGAGGCTGTGCTACGGAGTCACCTAGTGCAG”, the binding signal is 55500 fluorescence intensity (a.u.). On to “ACACTAGTAACAAAACTTGGCAATTTGGCATTTGGCATTTCGGAGTCACCTAGTGCAG”, for which the binding signal was 3300 fluorescence intensity (a.u.). The same measure for “CCTTAGGCTACGTTGGCTTTTGCATTTTGGCGTGGATTTTCGGAGTCACCTAGTGCAG”: 14400 fluorescence intensity (a.u.); for “GTTCGCGGGCCGCGAACGTCCACGTACTAGACGCCCCTCACGGAGTCACCTAGTGCAG”: 4050 fluorescence intensity (a.u.); for “CTTGGATCCAACGGCCACGGCTCTCTCATCGCCGCGCCCCCGGAGTCACCTAGTGCAG”: 46100 fluorescence intensity (a.u.). As for “AAATGTAGTTGTAAAATCCACAAAATAGTCTAGTCAGAAGCGGAGTCACCTAGTGCAG”, the binding signal was 3340 fluorescence intensity (a.u.). Consider “TTCGTGGCGGCTCCTCCTGTGCCATGGCCGCCGATGGTGACGGAGTCACCTAGTGCAG”, for which the binding signal is 3320 fluorescence intensity (a.u.). With “TGAGAGGTCTACATCATTACATGTCAAGACAAGACTACCACGGAGTCACCTAGTGCAG”, the binding signal was 4540 fluorescence intensity (a.u.). In the case of “GTGTGCTGTGTGTGGTCTGAGATGATGTGTACTGCTGCTACGGAGTCACCTAGTGCAG”, the binding signal is 3950 fluorescence intensity (a.u.). In the case of “TTGCAGCATCACCTGGCGAGGCGTAGCTAGGAGATGCAGACGGAGTCACCTAGTGCAG”, the binding signal is 40100 fluorescence intensity (a.u.). Take “AAATTTGATCCTCGCACACCAGCTCAGCTACAGATGACATCGGAGTCACCTAGTGCAG”: the binding signal was 4230 fluorescence intensity (a.u.).

As for “GAGAGAGTGTAGGTTGCCGATGACGTTCCAAATATTGATCCGGAGTCACCTAGTGCAG”, the binding signal was 4490 fluorescence intensity (a.u.).
